# From PubChem
# Beta apoptosis: inhibitors of cytokine-induced beta cell apoptosis, primary screen, luminescence. INS-1E cytokine-induced death, ATP luminescence, 48 h; percent of positive-control rescue, neutral wells zero. protection from apoptosis, % (test concentration not listed). hit rate 0.8% among 300,000. AID 435005, 2010;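 active means Every replicate reaches about 75%, or at least half do and their mean reaches it too, limit read from the data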;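 further: 0% = cytokine-treated negative control wells and 100% = positive control rescue; higher means more ATP so stronger rescue from cytokine killing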
# CSC inhib: cancer stem cell viability inhibitors, primary screen, luminescence; cancer stem cell-like cells viability; inhibition, % at 7.5 µM; hit rate 1.1% among 300,000; in the data active means inhibition above about 75%; tested in HMLE shEcad cells
# Calb FLC: C. albicans growth inhibition with fluconazole, primary screen, CaCi-2 strain, Alamar Blue fluorescence. growth inhibition, % (concentration not given with the values). hit rate 0.57% among 300,000. C. albicans CaCi-2 (fluconazole-resistant clinical isolate) + fluconazole, 48 h;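 active means growth inhibition above about 58% in most replicates, limit read from the data, passing the limit was not always enough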;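 further: all wells also contain fluconazole at 8 µg/ml as a sub-toxic cotreatment; 0% = median of DMSO wells and 100% = median of geldanamycin control wells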
# MPTP inh: mitochondrial permeability transition pore inhibitors, primary screen, biochemical, isolated mouse mitochondria, absorbance | AID 602449, 2012 | hit rate 1.4% among 360,000 | Ca2+ swelling absorbance, 30 min | inhibition, % at 10 µM;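 active means inhibition of 50% or more, scaled per plate between neutral and stimulator controls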;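 further: 0% = DMSO wells given calcium and 100% = 1 mM EGTA wells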
# Mdm2 MdmX PPI: inhibitors of human Mdm2-MdmX association, primary screen, cell-based, luminescence, split luciferase, SaOS-2, uHTS | SaOS-2 split-luciferase Mdm2/MdmX complementation | inhibition, % at 8 µM | Protein Mdm4 (Homo sapiens) + E3 ubiquitin-protein ligase Mdm2 (Homo sapiens), … | hit rate 3% among 330,000;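 active means inhibition of at least 50% at 8 µM in the primary screen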
# Target sequence (O15151 whole entry, looked up): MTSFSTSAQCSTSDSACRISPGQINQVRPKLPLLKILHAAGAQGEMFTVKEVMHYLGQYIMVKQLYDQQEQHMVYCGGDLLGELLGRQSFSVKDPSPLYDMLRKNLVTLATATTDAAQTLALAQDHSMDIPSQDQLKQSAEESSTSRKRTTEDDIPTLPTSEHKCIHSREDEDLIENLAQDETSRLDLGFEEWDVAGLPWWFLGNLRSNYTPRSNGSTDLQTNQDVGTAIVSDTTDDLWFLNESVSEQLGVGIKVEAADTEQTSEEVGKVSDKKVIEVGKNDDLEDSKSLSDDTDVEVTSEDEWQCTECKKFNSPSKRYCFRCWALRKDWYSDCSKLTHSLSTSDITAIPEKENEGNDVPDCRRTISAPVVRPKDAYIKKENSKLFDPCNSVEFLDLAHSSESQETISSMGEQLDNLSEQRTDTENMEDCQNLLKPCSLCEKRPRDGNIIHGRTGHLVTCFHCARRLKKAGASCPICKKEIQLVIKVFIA
# Target sequence (Q00987 whole entry, looked up): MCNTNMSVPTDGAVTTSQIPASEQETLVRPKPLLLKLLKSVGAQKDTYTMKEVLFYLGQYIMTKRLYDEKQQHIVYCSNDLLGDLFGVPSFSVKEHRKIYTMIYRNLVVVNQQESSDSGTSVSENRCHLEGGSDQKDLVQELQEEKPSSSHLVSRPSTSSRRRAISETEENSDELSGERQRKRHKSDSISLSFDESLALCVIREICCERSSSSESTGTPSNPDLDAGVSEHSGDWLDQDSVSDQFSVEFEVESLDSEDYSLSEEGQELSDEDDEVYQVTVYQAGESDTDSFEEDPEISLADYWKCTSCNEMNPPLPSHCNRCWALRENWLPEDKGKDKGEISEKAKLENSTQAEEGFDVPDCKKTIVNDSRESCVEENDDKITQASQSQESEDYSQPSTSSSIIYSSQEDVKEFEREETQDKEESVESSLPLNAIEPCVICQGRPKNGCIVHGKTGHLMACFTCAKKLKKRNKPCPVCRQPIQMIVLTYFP
# MPTP counter: fluorescence retest of MPTP screen hits in isolated mitochondria, single concentration. shares compounds with MPTP inh. membrane potential, Rhodamine 123 fluorescence. inhibition, % at 10 µM. hit rate 78% among 5,000. AID 624504, 2012; in the data active means inhibition above about 22%;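 further: 0% = DMSO vehicle and 100% = positive control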
# MPTP swell DR: mitochondrial permeability transition pore inhibitors, dose response, biochemical, absorbance, uHTS hits. shares compounds with MPTP inh. isolated mitochondria swelling. IC50, µM. hit rate 58% among 780. AID 651561, 2012; in the data active means IC50 below about 20 µM
# MPTP cs DR: fluorescent counter-screen in isolated mitochondria, dose response, counter-screen for MPTP inhibitor project, biochemical, fluorescence, uHTS hits. shares compounds with MPTP inh. hit rate 49% among 780. AID 651564, 2012. isolated mitochondria counterscreen, fluorescence read-out. IC50, µM; in the data active means IC50 below about 80 µM
# * hit, by the source's call; i = inactive; / = no result shown. A selection: hits, their analogues and other compounds. The true share with any hit is near 4.8%.
SMILES,Beta apoptosis,CSC inhib,Calb FLC,MPTP inh,Mdm2 MdmX PPI,MPTP counter,others
O=C(Nc1ccc(OC(F)(F)F)cc1)Oc1ccccc1N1CCOCC1,1.7,9.0,-6.7,88.3*,-1.0,81.6*,
CCCSc1nnc(NC(=O)Nc2ccccc2)s1,32.0,41.0,-0.3,90.2*,-65.9,78.0*,
COc1cc(NC(=O)N2CCc3nc(Nc4cc(Cl)cc(Cl)c4)ncc3C2)cc(OC)c1OC,/,/,/,-0.1,/,/,
Cc1ccc(CNC(=O)CN(C(=O)N2CCN(C)CC2)S(=O)(=O)c2ccc(C)cc2)cc1,-4.4,/,-2.7,-2.7,7.2,/,
CCCCCCNCC(=O)N1CCC(Cc2ccccc2)CC1,6.7,-12.3,6.3,85.7*,40.5,-3.5,MPTP swell DR=11.3*;MPTP cs DR=44.5*
N#C/C(=C/c1ccc(Sc2nc3ccccc3[nH]2)o1)c1ccccc1F,1.4,/,17.0,95.6*,12.8,83.4*,
COc1ccc(C2/C=C\CN(C(=O)Nc3ccc(C(F)(F)F)cc3)CC(=O)N2Cc2ccc(F)cc2)cc1 (stereo not given),80.6*,-5.5,-7.0,102.9*,26.6,100.1*,
COc1cccc(C(=O)NCC2(c3ccccc3)CCCC2)c1OC,2.0,47.9,8.4,0.7,-0.6,/,
Clc1ccc(CN(Cc2ccccc2)C(c2cccs2)c2nnnn2C2CCCC2)cc1 (stereo not given),8.2,18.7,-4.3,1.6,-3.7,/,
C[C@H](CO)N1C[C@H](C)[C@H](CN(C)S(=O)(=O)c2cccc(C#N)c2)OCc2cnnn2CCCC1=O,/,/,/,-0.6,/,/,
OCCNCc1cccc(OCc2ccc(Cl)cc2)c1,6.2,13.6,-20.6,64.5*,10.0,-8.9,MPTP swell DR=5.63*;MPTP cs DR=>80
OC1(c2ccc3ccccc3c2)CCN(Cc2ccccc2)C1 (stereo not given),-0.2,-19.2,-6.1,55.0*,8.0,-3.3,MPTP swell DR=i;MPTP cs DR=>80
c1ccc(C[C@H]2COc3c4ccccc4nn32)cc1,/,/,/,-2.0,/,/,
CCC(Sc1nnc(C)c(=O)[nH]1)C(=O)Nc1cccc2ccccc12 (stereo not given),-0.1,-1.3,0.3,1.4,10.4,/,
COc1ccc(C(C(=O)NC2CCCC2)n2c(CSCCOc3ccccc3)nc3ccccc32)cc1 (stereo not given),/,/,/,0.4,/,/,
COCCOc1cc(Nc2nnc(C(F)(F)F)s2)c(Cl)cc1Cl,20.3,21.1,1.3,79.6*,0.4,90.4*,
O=C(O)c1ccc(N2CC3CC(C2)c2cccc(=O)n2C3)c(NC(=S)Nc2ccc(Br)cc2)c1 (stereo not given),0.8,25.0,-1.7,89.2*,23.1,93.0*,
CC(C)=N/N=c1\scc(C)n1Cc1ccco1,-3.4,13.3,-7.6,0.3,1.7,/,
COc1cc(NC(=O)c2cc(-c3cccc(O)c3)on2)cc(OC)c1OC,4.6,52.0,-7.7,110.5*,44.3,13.9,MPTP swell DR=2.56*;MPTP cs DR=>80
N#C/C(=C\c1ccc(Sc2ccccc2)o1)c1nc2ccccc2[nH]1,/,8.5,-1.4,94.4*,-84.3,67.7*,
CC(=O)N/N=C/c1c(C)[nH]n(-c2ccccc2)c1=O,2.9,0.2,-8.3,0.3,-28.5,/,
O=C(CSc1nc2ccccc2o1)Nc1cc(C(F)(F)F)ccc1N1CCOCC1,-0.1,3.1,-0.4,3.4,29.1,/,
COC(=O)c1ccc2nc(C)cc(Nc3ccc(N(C)C)cc3)c2c1,13.9,14.0,11.1,-0.1,5.3,/,
C=CC1=C2C=C(C3CC3)N(CCCN(CC)CC)C=C2C(=O)C(C)(OC(=O)c2ccco2)C1=O (stereo not given),-6.8,13.3,17.2,0.2,0.9,/,
CCCCCCN1C[C@H](n2cc(C3CC3)nn2)[C@@H](O)C[C@@H]1c1ccccc1,/,/,/,-0.9,/,/,
SMILES,Beta apoptosis,CSC inhib,Calb FLC,MPTP inh,Mdm2 MdmX PPI,MPTP counter,others
O=C(Cc1ccccc1)NC(NC(=S)Nc1cc(Cl)ccc1Cl)C(Cl)(Cl)Cl (stereo not given),4.0,-18.4,9.6,97.8*,8.2,70.2*,
Cc1[nH]n(-c2ccccc2)c(=O)c1C(c1ccc(O)c([N+](=O)[O-])c1)c1c(C)[nH]n(-c2ccccc2)c1=O,-5.5,-23.1,2.2,90.8*,14.1,73.7*,
Cn1nc(CC(=O)Nc2ccc(N3CCN(C(=O)OC(C)(C)C)CC3)cc2)c2ccccc2c1=O,2.6,-0.9,-8.5,101.1*,11.3,74.0*,
CCc1ccc(C(C)NC(=O)c2ccc(F)cc2)cc1 (stereo not given),-6.2,-12.9,0.5,-1.0,24.2,/,
COc1ccc(-c2c[n+]3c4n2CCCCC4=C(c2ccc(Br)cc2)C3)cc1,104.1*,39.1,-15.4,56.0*,/,68.4*,
Cc1nc2c(OCc3ccc(C(F)(F)F)cc3)cccn2c1N(C)CC1CC1,/,/,/,81.0*,/,106.6*,
C[C@H](NC(=O)c1[nH]cnc1C(=O)Nc1ccccc1)c1ccccc1,-2.2,10.0,/,1.7,15.4,/,
CCN(CCNC(=O)C1CCCN(Cc2nc(-c3ccc(OC)cc3)oc2C)C1)c1ccccc1 (stereo not given),-0.4,2.5,-21.3,-1.8,47.7,/,
O=C(CSc1nc2ccccc2o1)Nc1ccc(N2CCOCC2)c(Cl)c1,4.1,0.4,10.9,96.7*,-121.2,93.4*,
CN(C)CCCN(C(=O)c1ccc(S(=O)(=O)N2CCCCC2)cc1)c1nc2cc3c(cc2s1)OCO3,-7.2,7.4,-5.6,0.8,10.3,/,
O=S(=O)(NCCN1CCOCC1)c1ccc(Oc2ccccc2Cl)cc1,4.8,6.9,-3.1,75.4*,8.5,34.8*,
CCc1ccc(Nc2n[n+](-c3ccccc3)c(-c3cccc(C)c3)s2)cc1,69.1,26.5,/,2.3,3.2,/,
CCOc1cc(C(=O)Nc2ccc(F)cc2)cc(Br)c1OC,9.1,-10.6,-1.3,66.8*,37.4,79.2*,
CC(C)(C)c1cc(N2CCOCC2)n2ncc(-c3ccc(Cl)cc3)c2n1,1.6,13.5,-6.1,0.2,28.5,/,
O=[N+]([O-])c1cccc(-c2cc3cccc[n+]3cc2-c2cccc([N+](=O)[O-])c2)c1,-2.7,-2.7,-22.2,0.2,19.2,/,
O=C(NNC(=S)Nc1cccc(C(F)(F)F)c1)c1ccc(Cl)cc1Cl,8.0,44.7,70.0,101.0*,7.8,89.1*,
CCCNC(=O)CS(=O)(=O)c1ccccc1,-5.4,2.7,1.6,0.2,13.6,/,
CCN(CC)S(=O)(=O)c1cccc(NC(=O)CSc2nc3ccccc3[nH]2)c1,-3.2,10.5,17.4,65.2*,1.2,33.3*,
Cn1nc(C(C)(C)C)cc1C(=O)NCc1cc(F)cc2c1OCOC2,101.7*,-11.9,-8.5,92.3*,24.7,83.9*,
